Screening data: PubChem BioAssay, several laboratories
GIRK2 activator: Activators of human GIRK2-containing channels | P48051 | HEK293 GIRK2/NPY4 cells, thallium flux fluorescence | activation (% efficacy), % for hits at 37.5 µM | 34,000 tested, under 10 active;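 active = primary screen hit, no activity in plain HEK293 cells, and in GIRK2-only cells above 5% efficacy rising with concentration; inactive = the rest, including fluorescent compounds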;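 also: efficacy is normalized control-subtracted fluorescence 15 s after thallium addition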
GluA2 TARP mod: modulates AMPAR-stargazin complexes; O88602+P19491; HEK293 GluA2+stargazin, membrane potential dye (FDSS), glutamate EC50; hits were called plate by plate, in both directions; calls only at 30 µM; actives 3.5% (n = 40,000);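 active = any of four per-well response measures lying three or more SD from its plate-wide compound average, in either direction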
Target sequence (O88602 whole entry, looked up): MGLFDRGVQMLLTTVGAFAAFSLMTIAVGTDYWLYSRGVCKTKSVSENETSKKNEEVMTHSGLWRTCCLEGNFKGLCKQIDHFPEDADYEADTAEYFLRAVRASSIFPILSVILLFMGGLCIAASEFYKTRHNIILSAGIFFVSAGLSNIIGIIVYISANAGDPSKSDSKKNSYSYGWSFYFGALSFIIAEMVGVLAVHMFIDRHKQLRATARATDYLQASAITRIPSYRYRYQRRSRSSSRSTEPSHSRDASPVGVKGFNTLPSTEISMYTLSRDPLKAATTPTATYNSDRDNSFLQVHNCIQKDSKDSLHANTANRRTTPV
Target sequence (P19491 whole entry, looked up): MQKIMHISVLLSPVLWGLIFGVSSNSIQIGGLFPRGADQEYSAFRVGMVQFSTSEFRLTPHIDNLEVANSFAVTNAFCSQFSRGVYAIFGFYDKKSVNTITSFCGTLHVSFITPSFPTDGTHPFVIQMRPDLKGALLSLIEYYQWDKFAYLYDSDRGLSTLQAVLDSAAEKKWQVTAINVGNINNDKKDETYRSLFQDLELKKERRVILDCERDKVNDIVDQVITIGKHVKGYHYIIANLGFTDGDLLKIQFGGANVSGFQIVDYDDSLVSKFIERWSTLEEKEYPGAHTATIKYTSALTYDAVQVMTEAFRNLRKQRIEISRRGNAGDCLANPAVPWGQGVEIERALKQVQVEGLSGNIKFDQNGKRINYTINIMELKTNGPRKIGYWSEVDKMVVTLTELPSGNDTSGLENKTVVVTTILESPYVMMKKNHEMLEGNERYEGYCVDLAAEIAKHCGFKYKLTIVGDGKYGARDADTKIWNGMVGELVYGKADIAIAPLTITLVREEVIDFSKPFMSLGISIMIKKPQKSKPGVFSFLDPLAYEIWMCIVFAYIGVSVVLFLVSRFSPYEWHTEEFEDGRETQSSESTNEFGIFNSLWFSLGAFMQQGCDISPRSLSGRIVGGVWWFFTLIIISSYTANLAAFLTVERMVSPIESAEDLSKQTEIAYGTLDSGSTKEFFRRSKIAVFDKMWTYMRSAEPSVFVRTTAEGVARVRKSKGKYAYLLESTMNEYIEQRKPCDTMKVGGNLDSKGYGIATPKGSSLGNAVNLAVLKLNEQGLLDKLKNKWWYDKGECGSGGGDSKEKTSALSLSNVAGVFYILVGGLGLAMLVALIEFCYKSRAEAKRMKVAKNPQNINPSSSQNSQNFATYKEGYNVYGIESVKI
The depositor's hits bear a star; ! = a repeat was not active. This excerpt belongs to a sample that is enriched for hits.

COCC(C)(O)CNC(=O)c1cccn(C)c1=O (stereo not drawn) was read as GIRK2 activator inactive and GluA2 TARP mod active.
Cc1cccc(CN(c2ccc3c(c2)OCO3)S(=O)(=O)c2ccc3nncn3c2)c1 was read as GIRK2 activator inactive and GluA2 TARP mod active.
`CCOc1ccc(-n2nnnc2SC(C)C(=O)Nc2cccc(OC)c2)cc1` (stereo not drawn) gave GluA2 TARP mod active.
`O=C(NC1CCSC1=O)C1CCCN(c2cc(-n3cccn3)ncn2)C1` (stereo not drawn) gave GIRK2 activator inactive and GluA2 TARP mod inactive.
`COc1cccc2sc(N(Cc3ccccn3)C(=O)c3cc(C)nn3C)nc12` gave GIRK2 activator inactive and GluA2 TARP mod inactive.
For CCOc1ccc(-c2ccc(OCCNS(=O)(=O)c3cc(C)ccc3OC)nn2)cc1 the results were GIRK2 activator inactive and GluA2 TARP mod inactive.
Screening CCCCn1c(-c2ccc([N+](=O)[O-])cc2)nc2c(c(=O)c3ccccc3n2C)c1=O returned GluA2 TARP mod active.
COc1nn(C)cc1-c1nnc(SCC(=O)NCCc2ccccc2)n1C was read as GIRK2 activator inactive and GluA2 TARP mod inactive.
Screening O=C(Cc1ccc(Cl)cc1)N1CCN(c2ccc(Nc3ccccn3)nn2)CC1 returned GIRK2 activator inactive and GluA2 TARP mod inactive.
CCCCN1CC(c2nc3ccccc3n2CCOc2cccc(C)c2)CC1=O (stereo not drawn) was read as GluA2 TARP mod active.
Screening O=C(NCC1CCN(c2ccccn2)CC1)Nc1cccs1 returned GIRK2 activator inactive and GluA2 TARP mod inactive.
For S=c1nc(NCCCN2CCOCC2)c2ccccc2[nH]1 the results were GIRK2 activator inactive and GluA2 TARP mod inactive.
For Cc1c(Cl)cccc1S(=O)(=O)NCC(O)c1ccsc1 (stereo not drawn) the results were GIRK2 activator inactive and GluA2 TARP mod inactive.
`CCOc1ccc(C2NC(=O)NC(CS(=O)(=O)c3ccc(OC)c(OC)c3)=C2C(=O)OC)cc1` (stereo not drawn) gave GluA2 TARP mod inactive.
Screening CC(C)(C)c1cc(NC(=O)CCSc2ccccc2)n(CCO)n1 returned GIRK2 activator inactive and GluA2 TARP mod active.
CN(C)C(CNC(=O)C1(c2ccc(Cl)cc2)CCCC1)c1ccsc1 (stereo not drawn) was read as GIRK2 activator inactive and GluA2 TARP mod active.
Screening COc1ccc(S(=O)(=O)NCC(C)(O)CCSC)cc1Cl (stereo not drawn) returned GIRK2 activator inactive and GluA2 TARP mod active.
Screening NCC1CCN(C(=O)c2ccoc2)CC1 returned GIRK2 activator inactive and GluA2 TARP mod inactive.
Screening COc1ccc(C)c2sc(N(CCN3CCOCC3)C(=O)c3ccc([N+](=O)[O-])s3)nc12 returned GluA2 TARP mod active.
For COC(=O)C1=C(N)CC(C)S1 (stereo not drawn) the results were GIRK2 activator inactive and GluA2 TARP mod inactive.
`CCOc1ccc(S(=O)(=O)NCCn2nc(-c3ccc(OC)cc3)ccc2=O)c(OCC)c1` gave GluA2 TARP mod inactive.
Screening COc1ccc(CCS(=O)(=O)NCC2CCN(C(=O)c3ccccc3F)CC2)cc1 returned GIRK2 activator inactive and GluA2 TARP mod active.
Cc1ccc(OCC(=O)N2CCC(CN3CCN(C)CC3C)CC2)cc1 (stereo not drawn) was read as GIRK2 activator inactive and GluA2 TARP mod inactive.
For Cc1ccc(C)c(Sc2cc(N3CCC(C(=O)NCCCOC(C)C)CC3)ncn2)c1 the results were GIRK2 activator inactive and GluA2 TARP mod inactive.
`COc1ccccc1N1CC(C)Cn2c1nc1c2c(=O)n(CC(C)=O)c(=O)n1C` (stereo not drawn) gave GluA2 TARP mod inactive.
For CCOc1ccccc1NC(=O)Cn1c(=O)n(C(C)C)c(=O)c2nscc21 the results were GIRK2 activator inactive and GluA2 TARP mod active.
`O=C(NCc1cnn2ccccc12)Nc1ccccc1Cl` gave GIRK2 activator inactive.
Cc1ccc(C2=CC(c3ccc(Cl)cc3)n3nc(N4C(=O)CCC4=O)nc3N2)cc1 (stereo not drawn) was read as GluA2 TARP mod active.
`CN(C)CCN(C(=O)CCCS(=O)(=O)c1ccc(F)cc1)c1nc2ccc([N+](=O)[O-])cc2s1` gave GluA2 TARP mod active.
For O=C(Cc1cc(-c2ccc3c(c2)OCCO3)on1)NCc1ccccc1 the results were GIRK2 activator inactive and GluA2 TARP mod active.
`Cc1cc(C)c(C(=O)NCCc2ccccc2)c(C)c1` gave GIRK2 activator inactive and GluA2 TARP mod active!.
For Cc1ccc(Cn2c(C3CC(=O)N(Cc4ccc(F)cc4)C3)nc3ccccc32)cc1 (stereo not drawn) the results were GluA2 TARP mod inactive.
COc1ccc(-n2ccnc(SCC(=O)Nc3cc(C)ccc3C)c2=O)cc1 was read as GluA2 TARP mod inactive.
c1ccc(CNc2nc(N3CCOCC3)nc3ccccc23)cc1 was read as GluA2 TARP mod active.
`CC(=O)Nc1ccc(NC(=O)CSc2nc(=O)n(CCCO)c3c2CCCC3)cc1` gave GIRK2 activator inactive and GluA2 TARP mod inactive.
Screening Cc1n[nH]c(C)c1S(=O)(=O)N1CCC(Cn2c(C)nc3ccccc32)CC1 returned GIRK2 activator inactive and GluA2 TARP mod inactive.
For O=C1CC(NC(=O)Nc2ccccc2C(F)(F)F)CN1 (stereo not drawn) the results were GIRK2 activator inactive.
`Cc1cc(C)cc(NC(=O)Cn2nc(-c3ccco3)c3sc(N4CCOCC4)nc3c2=O)c1` gave GIRK2 activator inactive and GluA2 TARP mod inactive.
`Cc1ccc(C)c(-c2nnc(NC(=O)c3ccc(S(=O)(=O)N(C)Cc4ccco4)cc3)o2)c1` gave GluA2 TARP mod inactive.
For COCC(=O)NCCCn1nc(-c2ccccc2)ccc1=O the results were GIRK2 activator inactive and GluA2 TARP mod inactive.
Screening COc1cccc(NC(=O)Cn2cccc(-c3nc(-c4ccc(Br)cc4)no3)c2=O)c1 returned GIRK2 activator inactive and GluA2 TARP mod active.
For CCOc1ccc(C(=O)Nc2ccc3c(c2)CCCN3S(C)(=O)=O)cc1OCC the results were GIRK2 activator inactive and GluA2 TARP mod inactive.
CCCCN(C(=O)c1cc2c(=O)n(C)c(=O)n(C)c2s1)c1ccccc1 was read as GIRK2 activator inactive and GluA2 TARP mod active.
Screening NC(=O)c1ccc(NC(=O)Cc2csc(SCC(=O)c3ccccc3)n2)cc1 returned GIRK2 activator inactive.
CC(C)(CO)NCCCCn1c2ccccc2c2ccccc21 was read as GIRK2 activator inactive and GluA2 TARP mod inactive.
`O=C(CSCc1ccccc1)Nc1cc(-c2cccs2)nn1CCO` gave GIRK2 activator inactive and GluA2 TARP mod inactive.
O=C(Nc1ccc([N+](=O)[O-])cc1)C1CCCN(c2ccc(-c3ccccc3)nn2)C1 (stereo not drawn) was read as GIRK2 activator inactive and GluA2 TARP mod inactive.
For COc1ccc(N2CCN(CC(=O)Nc3nc4c(C)cccc4s3)C2=O)cc1 the results were GIRK2 activator inactive and GluA2 TARP mod inactive.
`Cc1ccccc1C(=O)N1CCC2(CC1)CC(=O)c1ccccc1O2` gave GluA2 TARP mod active.
Screening O=C(Cc1cc(-c2ccccc2F)on1)NCCCN1CCOCC1 returned GIRK2 activator inactive and GluA2 TARP mod inactive.
O=S(=O)(NCC(O)(c1ccco1)C1CC1)c1cc(F)ccc1F (stereo not drawn) was read as GIRK2 activator inactive and GluA2 TARP mod inactive.
